Our source for the growth inhibition values is PubChem BioAssay (NCI).

This assay in a line: NCI Yeast Anticancer Drug Screen. Data for the wt1 strain (AID 149).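 Further: 0% = growth of vehicle-treated wt1 cultures.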 Conditions: S. cerevisiae wt1 strain (SPY 50644) growth inhibition, stronger effect = higher value. The procedure:
Growth inhibition of yeast strains with defined genetic alterations is measured as a screen for potential anti-cancer activity. Selected strains with alterations in DNA damage repair or cell cycle control were exposed to compounds and growth inhibition was measured relative to vehicle treated controls. The strain used in this assay is wt1

About 79,000 compounds went through this panel and 15% of them were active in at least one assay; those are over-represented in the sample as a whole. A number with no mark means an inactive call. The source made the active and inactive calls. No stated cut-off is given here; in the data, active means growth inhibition above about 70%; inactive means the rest.

Regarding `[N-]=[N+]=NC1(c2ccccc2)C(=O)Nc2ccccc2C1=O` (stereo not given), the growth inhibition reads like this: (at 1.2 µM) -4%; (at 3.7 µM) -2%; (at 11.0 µM) -3%; (at 33.0 µM) 4%; (at 100.0 µM) 22%.
The matching figures for `c1ccc([P+](CCN2Cc3ccccc3C2)(c2ccccc2)c2ccccc2)cc1`: -7%, 31%, 26%, 38% and 95% (active).
With `O=C(Cc1ccccc1)NNc1nc(NNC(=O)c2ccncc2)nc(Nc2ccc([N+](=O)[O-])cc2)n1`, the growth inhibition was -81% (at 1.2 µM); 3% (at 3.7 µM); 12% (at 11.0 µM); 19% (at 33.0 µM); 17% (at 100.0 µM).
The corresponding values for `O=[N+]([O-])c1cc[n+]([O-])c(Cl)c1` are -17%, -26%, -19%, 100% (active) and 99% (active).
`OB(O)c1ccccc1C#Cc1ccccc1`: the growth inhibition reads like this: (at 1.2 µM) -2%; (at 3.7 µM) -2%; (at 11.0 µM) 2%; (at 33.0 µM) 8%; (at 100.0 µM) 15%.
Consider `CC(C)(CN1CCCCC1)C(=O)/C=C/c1c(Cl)cccc1Cl`, for which the growth inhibition runs as follows: (at 1.2 µM) 10%; (at 3.7 µM) 15%; (at 11.0 µM) 32%; (at 33.0 µM) 93% (active); (at 100.0 µM) 97% (active).
The corresponding values for `O=C(Nc1cccs1)c1ccccc1` are -5%, -6%, -8%, -6% and 48%.
The matching figures for `O=C(/C(=C/c1ccc(O)cc1)c1ccccc1)c1ccccc1`: -22%, -13%, 35%, 98% (active) and 92% (active).
